Shown are actives, neighbours in structure and some others; about 12% of the full set was active somewhere.
Sfp PPTase inh – qHTS Assay for Inhibitors of Bacillus subtilis Sfp phosphopantetheinyl transferase (PPTase); 4'-phosphopantetheinyl transferase ffp (Bacillus subtilis), Q9F4F7; Biochemical Sfp PPTase activity, qHTS; Potency, µM, for the others: largest response in the series, negative = inhibition, usual class: inhibitors; 3.5% of 310,000 active; AID 1490, 2009;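 also: the enzyme is Sfp with the accession as filed and its product quenches rhodamine fluorescence; 0% = enzyme reaction without inhibitor and -100% = no enzyme wells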
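With Hepes-Na pH 7.6 buffer containing 10 mM MgCl2, Sfp (15 nM) modified BHQ-2-YbbR (12.5 uM) using rhodamine-CoA (5 uM). Two reads 30 minutes apart at 525/598 nm yielded each well's rate.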
HP1b binding inh – HTS for Inhibitors of HP1-beta Chromodomain Interactions with Methylated Histone Tails. Chromobox protein homolog 1 (Homo sapiens), P83916. AlphaScreen HP1-beta / biotin-H3K9me3 peptide binding. Potency, µM (titrated, usually from 114 µM), for the others: at the highest dose activity change, negative = inhibition, actives largely listed as inhibitors. 0.56% of 390,000 active. AID 540317, 2011; also: nearly all actives have a fitted effect of over 70% in size
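Compound inhibition of the preformed complex between 50 nM HP1-beta and 50 nM biotinylated H3K9me3 peptide was read by AlphaScreen. Buffer was PBS pH 7.4 with 0.01% Tween-20. Incubations ran 30 min at room temperature, with 10 ug/mL donor/acceptor beads.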
G9a inh – qHTS Assay for Inhibitors of Histone Lysine Methyltransferase G9a | 8.8% of 350,000 active | G9a H3K9 monomethylation, AlphaScreen, 2 h | Potency, µM (highest dose often 102 µM), for the others: top-dose activity, negative = inhibition, actives largely listed as inhibitors; also: % is scaled to controls: 0 for no effect and ±100 for the full control effect; nearly all actives have a fitted effect of over 75% in size
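Compounds were preincubated with 20 nM G9a for 15 min, after which biotinylated H3K9 peptide (500 nM) and SAM (20 uM) started a 2 h room-temperature reaction. Monomethylated product was quantified by antibody-based AlphaScreen chemiluminescence.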
BAZ2B block – qHTS Assay for Inhibitors of BAZ2B | 4.4% of 360,000 active | AID 504333, 2011 | Potency, µM (highest dose often 114 µM), for inactives: top-dose activity change, negative = inhibition, usual class: inhibitors | AlphaScreen BAZ2B-H3K14Ac peptide displacement | Bromodomain adjacent to zinc finger domain protein 2B (Homo sapiens), Q9UIF8; also: % is scaled to controls: 0 for no effect and ±100 for the full control effect; nearly all actives have a fitted effect of over 60% in size
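Inhibition is scored as reduced AlphaScreen emission. The BAZ2B/b-H3(5-23)K14Ac complex (50 nM each) in PBS pH 7.4, 0.01% Tween-20 meets compound (up to 110 uM) for 30 min at RT before bead addition.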
JMJD2A Tudor – qHTS Assay for Inhibitors of JMJD2A-Tudor Domain. Lysine-specific demethylase 4A (Homo sapiens), O75164. AlphaScreen JMJD2A-Tudor / H3K4me3 peptide binding. Potency, µM (titrated, usually from 114 µM), for inactives: at the top dose activity change, negative = inhibition, usual class: inhibitors. 4.4% of 390,000 active; also: % is scaled to controls: 0 for no effect and ±100 for the full control effect; nearly all actives have a fitted effect of over 50% in size
PLK1 PBD block – qHTS for Inhibitors of PLK1-PDB (polo-like kinase 1 - polo-box domain): Primary Screen | Serine/threonine-protein kinase PLK1 (Homo sapiens), P53350 | 2.8% of 360,000 active | Plk1 PBD binding of FITC phosphopeptide, fluorescence polarization | AID 720504, 2013 | Potency, µM, for inactives: max response, negative = inhibition, most hits filed as inhibitors; also: series mostly up to about 57 µM; % is scaled to controls: 0 for no effect and ±100 for the full control effect; nearly all actives have a fitted effect of over 65% in size
Starred values were filed as active, the others as inactive; ? = inconclusive; / = not tested or not shown; ! = repeats disagree; [ ] = remark or other dose. Calls follow the shape of the dose curve; as a rule, active = well fitted curve in the direction sought with a large enough effect; inconclusive = small, poorly fitted or top-dose-only effect, or another doubt; inactive = no such curve, though single readings can be large; an effect the other way counts as inactive or inconclusive. Potency is read from the fitted curve at half-maximal effect.

SMILES	Sfp PPTase inh	HP1b binding inh	G9a inh	BAZ2B block	JMJD2A Tudor	PLK1 PBD block
COCC(=O)N1CCC[C@@]2(CCN(C(=O)Nc3ccccc3)C2)C1	27.6%	/	12.1%[12.7 µM]	/	/	/
Cc1nnc(NC(=O)C2c3ccccc3Oc3ccccc32)s1	-91.2%	?	11.2µM*	0.9%	-13.6%	21.2µM*
COCc1ccc(C(=O)Nc2ccccc2C(=O)NCc2cccnc2)cc1	13.0%	5.2%	18.5%	-15.9%	-7.7%	-2.4%
C[C@H](CO)N1C[C@H](C)[C@@H](CN(C)C(=O)Nc2ccc3c(c2)OCO3)Oc2c(NC(=O)Nc3ccc4c(c3)OCO4)cccc2C1=O	/	16.6%	/	/	?	-2.4%
COc1ccccc1CNC(=O)Cc1csc2nc(-c3ccc(F)cc3)cn12	/	24.3%[57 µM]	2.2%[59 µM]	-1.4%	-12.5%	/
Cc1ccc(C(=O)NCC(=O)OC(C(=O)Nc2cc(C(F)(F)F)ccc2Cl)c2ccccc2)cc1 (stereo unspecified)	/	/	/	/	-19.9%	/
C=CCC(O)(/C=C/c1ccccc1)c1ccccc1 (stereo unspecified)	-19.0%	/	/	/	/	/
COc1ccccc1NC(=O)NC1(C(=O)NCC2CCCO2)CCCCC1 (stereo unspecified)	14.9%	23.1%	16.3%	1.1%	-5.7%	-0.1%
Cc1c(N2C(=O)c3ccccc3C2=O)c(=O)n(-c2ccccc2)n1C	-4.2%	3.3%	-6.6%	15.5%	-6.5%	-8.3%
COc1ccccc1-n1c(CNC(=O)c2ccc(S(=O)(=O)N3CCOCC3)cc2)n[nH]c1=S	-21.5%	21.2%	8.91µM*	?	20µM*	-10.1%
N#Cc1c(N2CCCC(O)C2)nc(N)c2c(N)nc3c(c12)CC(=O)N3C12CC3CC(CC(C3)C1)C2 (stereo unspecified)	?	?	?	?	56.2µM*	-11.1%
O=C(NCc1ccncc1)C(=O)NCC1OCCCN1S(=O)(=O)c1ccccc1 (stereo unspecified)	2.6%	19.3%	4.6%[59 µM]	0.0%	-19.0%	-7.9%
COc1cc(CN(C(=O)c2ccccc2[N+](=O)[O-])c2ccccn2)cc(OC)c1OC	/	58.4%	6.2%[59 µM]	-10.5%	0.0%	/
C=CCOc1cccc(C2C(C(=O)c3cc4ccccc4o3)=C(O)C(=O)N2c2cc(C)on2)c1 (stereo unspecified)	15.4%	-3.4%[57 µM]	39.8µM*	-29.1%	?	?
CSc1ccc(-c2sc(Nc3ccccc3)n[n+]2-c2ccc(F)cc2)cc1	13.2%	-6.6%	50.1µM*	?	56.2µM*	29.9µM*
c1ccc(CNc2nc(NCc3ccccc3)c3ccccc3n2)cc1	14.1µM*	3.3%	?	?	-33.8%	-3.3%
Cc1ccccc1-c1noc(-c2ccccc2C(=O)NCc2ccco2)n1	44.7µM*	?	?	-25.2%	-16.6%	-6.4%
N#Cc1c(N)n(-c2ccc(C(=O)O)cc2)c2nc3ccccc3nc12	18.3%	39.2%	-5.5%[59 µM]	2.3%	7.0%	0.2%
O=C(Nc1nnc(C2=COCCO2)o1)c1ccc(S(=O)(=O)N2CCCCC2)cc1	-9.6%	22.4%	?	/	79.4µM*	-7.6%
COc1ccc(OCCN(C)Cc2ccccc2)cc1	1.3%	10.5%	?	4.1%	-26.5%	-4.3%
Cc1ccccc1CCNC(=O)c1ccc(NC(=O)N2CC(C)Sc3ccccc32)cc1 (stereo unspecified)	/	32.6%	7.3%[59 µM]	-6.0%	-3.7%	/
Nc1cccc2cc(-c3ccccc3)oc12	/	-4.8%	-6.9%[12.7 µM]	-38.3%	-20.6%	3.9%
N=c1ccn2c(n1)OC1C(O)[C@@H](CO)O[C@H]12 (stereo partly specified)	/	38.8%	/	/	-2.1%	/
Cc1ccc(N=Nc2c(N)nn(-c3ccccc3)c2N)cc1	-11.7%	?	-50.0%[59 µM]	50.1µM*	35.5µM*	-2.4%
O=C(OCC#CCSc1nnc(-c2ccccc2Cl)o1)c1ccc(F)cc1	/	/	/	/	54.4%	/
SMILES	Sfp PPTase inh	HP1b binding inh	G9a inh	BAZ2B block	JMJD2A Tudor	PLK1 PBD block
CN(CC(=O)Nc1cccc(F)c1)C(=O)c1cccc(N2C(=O)CCC2=O)c1	/	17.8%	22.6%[59 µM]	13.9%	-10.5%	-1.9%
COc1ccc(Oc2ncc3nc(-c4cn(C)c5ccccc45)c(=O)n(CCC#N)c3n2)cc1	22.5%	/	12.1%[12.7 µM]	/	/	/
CNS(=O)(=O)c1ccc(NC(=O)c2ccoc2C)cc1	24.0%	28.6%	-33.5%	-21.5%	3.0%[11.4 µM]	-2.0%
COc1ccccc1NC(=O)/C(C#N)=C/c1cccnc1	9.3%	28.3%	-15.0%	-10.8%	7.8%	-4.5%
CCc1ccc(C(=O)NNC(=S)Nc2ccc(S(N)(=O)=O)cc2)s1	21.1%	15.4%	7.94µM*	-2.4%	-2.3%[11.4 µM]	-16.4%
CC(=O)N1CCN(c2ccc(NCc3ccc(C)cc3)cc2)CC1	39.8µM*	-23.9%	12.6µM*	44.7µM*	?	-9.5%
COc1ccc(-c2nnnn2C)cc1S(=O)(=O)Nc1ccc(C)cc1C	19.1%	11.8%[57 µM]	-2.2%	-2.8%	-12.9%	-16.3%
CCn1nc(C)cc1-c1nnc(Sc2ncc([N+](=O)[O-])s2)n1C	44.7µM*	19.3%	6.31µM*	-12.0%	?	?
Nc1cccn2c(-c3ccc(Cl)c(Cl)c3)cnc12	-17.5%	?	44.7µM*	39.8µM*	50.1µM*	5.97µM*
CC(C)CC(=O)NNC(=S)Nc1ccc(S(N)(=O)=O)cc1	20µM*	-2.9%	5.62µM*	-34.7%	1.7%	23.8µM*
O=C(NC(=S)Nc1ccc(CN2CCOCC2)cc1)c1ccc([N+](=O)[O-])cc1	50.1µM*	3.1%	?	-36.1%	-30.4%	?
COC(=O)C(Cc1ccccc1)NC(=O)C(N)CC(=O)O (stereo unspecified)	8.6%	/	-28.4%[2.33 µM]	/	/	/
Cc1ccnc(SCc2cc(=O)c(OC(=O)c3cc([N+](=O)[O-])ccc3Cl)co2)n1	-11.1%	3.7%	?	-36.3%	?	23.8µM*
Cc1occc1C(=O)NCCc1ccc(Cl)cc1	-22.6%	19.5%	79.4µM*	-3.2%	-17.2%	-12.1%
CCOc1ccc(-c2c(C)sc3nc[nH]c(=O)c23)cc1	12.9%	47.9%	9.7%	-0.2%	89.1µM*	-2.9%
Cc1nc2c(c(=O)n1Cc1ccccc1Cl)c1nc3ccccc3nc1n2Cc1ccco1	2.82µM*	/	?	-4.4%	/	/
CCOc1ccc(/C=C/C(=O)Nc2sc3c(c2C(=O)OC)C(C(=O)OC)CC3)cc1 (stereo unspecified)	/	?	1.12µM*	?	56.2µM*	/
C/C=C\C=C/C(=O)Nc1cccc(C2=NOC3(C2)C[C@@H](C(N)=O)N(C(=O)c2ccc(Cl)cc2)C3)c1 (stereo partly specified)	7.08µM*	11.1%	?	?	-31.7%	-18.3%
CC(C)(C)c1cc(/C=N/O)cc(C(C)(C)C)c1O	8.8%	33.6%	-7.4%	-15.8%	-11.4%	-3.1%
Cc1ccccc1NC(=O)C1CC(=O)n2ncnc2N1 (stereo unspecified)	-19.3%	67.0%	44.7µM*	-17.9%	7.4%	3.8%
CN(C)c1ccc(NC(=O)Cn2c(SCc3ccccc3F)nc3cccnc32)cc1	/	15.7%	3.16µM*	-10.0%	-13.9%	/
